Data published in PubChem BioAssay AID504585 (National Center for Advancing Translational Sciences (NCATS), 2011).
Results filed as inconclusive are left out. Active and inactive are the calls of the source.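 How the source made its calls: active means NMR saturation transfer binding signal to menin that a known MLL-derived binding peptide displaces; inconclusive means NMR binding signal present but the peptide does not displace it; inactive means no NMR binding signal.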

What follows are compounds tested against Menin (Homo sapiens) (UniProt O00255) (assay: Confirmation of Inhibitors Targeting the Menin-MLL Interaction in MLL Related Leukemias: Binding Confirmation with NMR Saturation Transfer Difference). Conditions: recombinant menin.
Chain of Menin (Homo sapiens) (O00255 whole entry, looked up, the tested form may be a part): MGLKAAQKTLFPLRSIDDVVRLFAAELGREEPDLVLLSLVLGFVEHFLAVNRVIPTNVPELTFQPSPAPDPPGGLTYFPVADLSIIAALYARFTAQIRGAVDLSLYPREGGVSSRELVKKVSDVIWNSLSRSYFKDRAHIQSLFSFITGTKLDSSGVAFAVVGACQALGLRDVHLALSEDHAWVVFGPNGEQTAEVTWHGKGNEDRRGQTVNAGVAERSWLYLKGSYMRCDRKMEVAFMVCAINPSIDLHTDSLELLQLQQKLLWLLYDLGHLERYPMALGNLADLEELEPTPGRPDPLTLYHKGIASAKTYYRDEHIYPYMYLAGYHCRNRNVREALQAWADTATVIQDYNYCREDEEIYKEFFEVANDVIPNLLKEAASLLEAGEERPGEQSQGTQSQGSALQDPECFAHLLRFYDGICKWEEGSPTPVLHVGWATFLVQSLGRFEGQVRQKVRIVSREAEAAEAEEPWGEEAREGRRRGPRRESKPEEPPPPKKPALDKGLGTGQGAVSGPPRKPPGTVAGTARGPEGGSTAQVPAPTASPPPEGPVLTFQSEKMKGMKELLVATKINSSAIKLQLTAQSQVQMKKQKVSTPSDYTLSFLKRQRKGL
From the text: qHTS Assay for Inhibitors Targeting the Menin-MLL Interaction in MLL Related Leukemias NIH Chemical Genomics Center [NCGC] NIH Molecular Libraries Probe Centers Network [MLPCN] MLPCN Grant: MH084875-01A1 Assay Submitter (PI): Jolanta Grembecka, Tomasz Cierpicki, University of Virginia Translocations of the MLL (Mixed Lineage Leukemia) gene are frequently found in human leukemias affecting both children and adults. Fusion of MLL to one of more than 60 genes results in generation of oncogenic proteins upregulating Hox genes, which are vital to blood cell development. Patients harboring fusion of the MLL gene suffer from aggressive leukemias and respond poorly to available therapies. All of the oncogenic fusion proteins have a preserved N-terminal fragment of MLL that has been identified to interact with menin. It has been recently discovered that association with menin is critical to the leukemogenic activity of the MLL fusion oncoproteins. Selective targeting of the menin-MLL interaction could provide an attractive therapeutic approach to develop novel drugs for MLL-related leukemias. Small molecules blocking the menin-MLL interaction should reverse the oncogenic potential of MLL fusion proteins. We have developed and optimized a fluorescence polarization-based assay for the identification of Menin-MLL inhibitors. The assay was run employing two different MLL-derived peptides. The present assay uses a 12 amino acid peptide labeled with fluorescein at its N-terminus. This peptide consists of the menin high affinity binding motif from MLL and is potently bound by menin. Another peptide with a mutated sequence, labeled with Texas Red, was used in parallel as a less stringent screen for inhibitors. The present assay uses an orthogonal technique to identify those compounds specifically interacting with the target protein.
NMR samples for the saturation transfer difference (STD) experiments contained 2.5uM menin solution in 50 mM phosphate buffer, 50 mM NaCl, 1mM DTT, pH= 7.5, with 5% of D2O, final volume 150 uL. The compounds were added as stock solutions in DMSO to final 100 uM concentration and 5% DMSO. All NMR experiments were recorded using 600 MHz Bruker Avance III spectrometer at 25C. Samples for the competition STD experiments contained additional MBM1 peptide at final concentration of 25 uM and the measurements were carried out is the same way as described above for STD experiments.
For COc1ccccc1C(=O)Nc1ccnn1C1CCN(CC2CC=CCC2)CC1 (stereo unspecified), the outcome was “active; true”. With CN(C)c1ccc(C2CC(=O)C=C(Nc3ccccc3N)C2)cc1 (stereo unspecified) the outcome was “inactive; false”. For CCCC(c1nnnn1Cc1cccs1)N1CCN(C2CCCC2)CC1 (stereo unspecified), the outcome was “active; true”. With N#Cc1ccc(OCC(O)CN2CCN(C(c3ccccc3)c3ccccc3)CC2)cc1 (stereo unspecified) the outcome was “active; true”. For C[C@H](NC(=O)c1cc2c(cn1)[nH]c1ccccc12)C(=O)O, the outcome was “inactive; false”. For CCc1ccc2c(c1)C(NC(C)=O)C(=O)N2CCN1CCOCC1 (stereo unspecified), the outcome was “inactive; false”. For O=C(C[N+]12CC[N+](CC(=O)c3ccc(F)cc3)(CC1)CC2)c1ccc(F)cc1, the outcome was “active; true”. In the case of CCC(c1nnnn1Cc1ccc(F)cc1)N1CCN(C2CCCCC2)CC1 (stereo unspecified), the outcome is reported as “active; true”. In the case of O=C(CS)Nc1ccc2ccccc2c1, the outcome is reported as “inactive; false”. Cc1sc2ncnc(NC3CCN(Cc4ccccc4)CC3)c2c1C was tested, and the outcome was “active; true”. For CCOc1ccc2c(c1)C(NC(C)=O)C(=O)N2CCN1CCOCC1 (stereo unspecified), the outcome was “inactive; false”. CC(=O)NC1C(=O)N(CCN2CCOCC2)c2ccc(C)cc21 (stereo unspecified) was tested, and the outcome was “inactive; false”. With CCN(CC)Cc1cc2[nH]c3c4ccc(Cl)cc4ncc3c2cc1OC the outcome was “inactive; false”. With CC(=O)NC1C(=O)N(CCN2CCOCC2)c2ccc(Cl)cc21 (stereo unspecified) the outcome was “inactive; false”. For CCOC(=O)c1cnc2ccc(OCC)cc2c1N1CCN(C)CC1, the outcome was “active; true”. In the case of CCOc1cc(CNCCc2ccc(S(N)(=O)=O)cc2)ccc1OCc1ccccc1, the outcome is reported as “active; true”.
